Test results as given in PubChem BioAssay (Tox21).
Records with an inconclusive call do not appear. Calls of active or inactive are those of the source. The call rests on the fitted dose curve; in most records, active means well fitted curve in the direction sought with a large enough effect in the repeat runs; inconclusive means weak or mixed curves; inactive means no such curve, though single readings can be large; an effect the other way counts as inactive or inconclusive.

test system: not listed separately; assay: qHTS assay to identify small molecule agonists of the constitutive androstane receptor (CAR) signaling pathway - cell viability counter screen (AID 1224836); settings: HepG2-CYP2B6-hCAR viability, CellTiter-Fluor, 23 h, PK11195 added to every well; series mostly up to 92.4 µM; viability change, negative = cytotoxic: at the top concentration; further: nearly all actives have a fitted effect of over 45% in size
In short: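 HepG2 cells stably carrying hCAR and a CYP2B6-2.2kb reporter; 15-concentration compounds plus PK11195 (final 0.75 uM), 23 hr at 37 C/5% CO2. Viability read by CellTiter-Fluor fluorescence.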
On the % scale 0 is the no-effect control and ±100 the full control effect.

SMILES | viability change, negative = cytotoxic
CCOc1ccc(N)c([N+](=O)[O-])c1 | -16.7% (inactive)
CN1CCC(=C2c3ccccc3Sc3ccccc32)CC1 | -17.2% [at 42.5 µM] (inactive)
CCc1c(C(=O)NN2CCCCC2)nn(-c2ccc(Cl)cc2Cl)c1-c1ccc(Br)cc1 | -18.9% (inactive)
CCCCc1nc2cccnc2n1Cc1ccc(-c2ccccc2-c2nnn[nH]2)cc1 | -19% (inactive)
CCCCC/C=C\C/C=C\CCCCCCCC(=O)NC(C)c1ccccc1 (centres undefined) | -0.0972% [at 42.5 µM] (inactive)
Cc1c(N)cccc1[N+](=O)[O-] | -1.67% (inactive)
C[C@H](CCC(=O)O)[C@H]1CC[C@H]2[C@@H]3CC[C@@H]4C[C@H](O)CC[C@]4(C)[C@H]3C[C@H](O)[C@]12C | -16.9% (inactive)
CCCCCCCCCCCCCCOS(=O)(=O)O | 1.37% (inactive)
CCCCCCCCCCCCCCCCOS(=O)(=O)O | -7.51% [at 42.5 µM] (inactive)
CCOC(=O)COC(=O)c1cc(Oc2ccc(C(F)(F)F)cc2Cl)ccc1[N+](=O)[O-] | 0.567% (inactive)
CCCCCCCCCCCCCCCCCCOS(=O)(=O)O | -5.66% (inactive)
CCCCC(CC)CN1C(=O)C2C3C=CC(C3)C2C1=O (centres undefined) | -10.7% (inactive)
COC(=O)C1=C(C)NC(COC(N)=O)=C(C(=O)OC(C)C)C1c1cccc(Cl)c1Cl (centres undefined) | -4.89% [at 42.5 µM] (inactive)
CCCOC(C(=O)OC1CCN(C)CC1)(c1ccccc1)c1ccccc1 | -15.6% [at 42.5 µM] (inactive)
CCOC(=O)C1=C[C@]2(CC)CCCN3CCc4c(n1c1ccccc41)[C@@H]32 | -0.381% [at 42.5 µM] (inactive)
Clc1ccc(Cn2c(CN3CCCC3)nc3ccccc32)cc1 | -10.6% [at 42.5 µM] (inactive)
Cn1c(=O)cc(Oc2ccc(F)cc2F)c2cnc(NCC(C)(C)O)nc21 | 1.15% (inactive)
CCCNCC(O)COc1ccccc1C(=O)CCc1ccccc1 (centres undefined) | -13.5% [at 42.5 µM] (inactive)
O=C(Nc1ccccc1)c1ccccc1O | -20.8% (inactive)
CCCCC1=NC2(CCCC2)C(=O)N1Cc1ccc(-c2ccccc2-c2nn[nH]n2)cc1 | -10.1% [at 42.5 µM] (inactive)
CN(C)C(=O)NC1(c2ccccc2)CCN(CC[C@@]2(c3ccc(F)c(F)c3)CN(C(=O)c3ccccc3)CCO2)CC1 | -16.2% (inactive)
CN1CCC(N(Cc2cccs2)c2ccccc2)CC1 | -17.7% [at 42.5 µM] (inactive)
CCN(CC)CCOC(=O)C(Cc1cccc2ccccc12)CC1CCCO1 (centres undefined) | -8.67% [at 42.5 µM] (inactive)
CCOC(=O)NCCOc1ccc(Oc2ccccc2)cc1 | -20.9% (inactive)
CN(C)CCCN1c2ccccc2Sc2ccccc21 | -14.4% [at 42.5 µM] (inactive)
CN(C)c1ccc(C(c2ccccc2)c2ccc(N(C)C)cc2)cc1 | -1.89% (inactive)
O=C1OC(CN2CCOCC2)CN1/N=C/c1ccc([N+](=O)[O-])o1 (centres undefined) | -21.3% [at 42.5 µM] (inactive)

test system: not listed separately; assay: qHTS assay to identify small molecule antagonists of the constitutive androstane receptor (CAR) signaling pathway - cell viability counter screen (AID 1224837); settings: HepG2-CYP2B6-hCAR viability, CellTiter-Fluor, 23 h, co-treated with 50 nM CITCO; series mostly up to 92.4 µM; activity change, negative = cytotoxicity: at the top concentration; further: nearly all actives have a fitted effect of over 45% in size
In short: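 In quantitative HTS format, compounds at 15 concentrations were applied to HepG2 cells double-transfected with hCAR and CYP2B6-2.2kb under 50 nM CITCO stimulation; live-cell protease activity was read after 23 hr via CellTiter-Fluor.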

SMILES | activity change, negative = cytotoxicity
CCOc1ccc(N)c([N+](=O)[O-])c1 | -16% (inactive)
CN1CCC(=C2c3ccccc3Sc3ccccc32)CC1 | -20.5% [at 42.5 µM] (inactive)
CCc1c(C(=O)NN2CCCCC2)nn(-c2ccc(Cl)cc2Cl)c1-c1ccc(Br)cc1 | -8.3% (inactive)
CC(=O)c1ccc2c(c1)N(CCCN(C)C)c1ccccc1S2 | -14.3% [at 42.5 µM] (inactive)
COc1ccc(C(=O)Nc2nc3ccccc3c(NCc3ccccc3)c2C#N)cc1 | -22.6% (inactive)
CCCCC/C=C\C/C=C\CCCCCCCC(=O)NC(C)c1ccccc1 (centres undefined) | -3.19% [at 42.5 µM] (inactive)
Cc1c(N)cccc1[N+](=O)[O-] | 2.34% (inactive)
C[C@H](CCC(=O)O)[C@H]1CC[C@H]2[C@@H]3CC[C@@H]4C[C@H](O)CC[C@]4(C)[C@H]3C[C@H](O)[C@]12C | -20.4% (inactive)
CCCCCCCCCCCCCCCCOS(=O)(=O)O | 2.56% [at 42.5 µM] (inactive)
CCOC(=O)COC(=O)c1cc(Oc2ccc(C(F)(F)F)cc2Cl)ccc1[N+](=O)[O-] | -3.3% (inactive)
CC(C)OC(=O)C(C)N(C(=O)c1ccccc1)c1ccc(F)c(Cl)c1 (centres undefined) | -28.4% (inactive)
CCCCC(CC)CN1C(=O)C2C3C=CC(C3)C2C1=O (centres undefined) | -7.55% (inactive)
COC(=O)C1=C(C)NC(COC(N)=O)=C(C(=O)OC(C)C)C1c1cccc(Cl)c1Cl (centres undefined) | -10.3% [at 42.5 µM] (inactive)
CCOC(=O)C1=C[C@]2(CC)CCCN3CCc4c(n1c1ccccc41)[C@@H]32 | -8.94% [at 42.5 µM] (inactive)
COc1cc2nc(N(C)CCCNC(=O)C3CCCO3)nc(N)c2cc1OC (centres undefined) | -23.9% [at 42.5 µM] (inactive)
Cn1c(=O)cc(Oc2ccc(F)cc2F)c2cnc(NCC(C)(C)O)nc21 | -3.71% (inactive)
CCCNCC(O)COc1ccccc1C(=O)CCc1ccccc1 (centres undefined) | -11% [at 42.5 µM] (inactive)
O=C(Nc1ccccc1)c1ccccc1O | -15.2% (inactive)
CN1CCC(N(Cc2cccs2)c2ccccc2)CC1 | -20.1% [at 42.5 µM] (inactive)
CCN(CC)CCOC(=O)C(Cc1cccc2ccccc12)CC1CCCO1 (centres undefined) | -27.8% [at 42.5 µM] (inactive)
CCOC(=O)NCCOc1ccc(Oc2ccccc2)cc1 | -15.7% (inactive)
CN(C)CCCN1c2ccccc2Sc2ccccc21 | -19.6% [at 42.5 µM] (inactive)
COc1ccc(C(=O)c2ccc(OC)cc2O)c(O)c1 | -7.43% (inactive)

target: Nuclear receptor subfamily 1 group I member 3 (Homo sapiens) (UniProt Q14994); assay: qHTS assay to identify small molecule antagonists of the constitutive androstane receptor (CAR) signaling pathway (AID 1224838); settings: HepG2-CYP2B6-hCAR luciferase, CITCO-stimulated, 24 h; series mostly up to 92.4 µM; activity, negative = inhibition: at the top concentration; further: nearly all actives have a fitted effect of over 40% in size; further: potency means the concentration at half of the fitted maximal effect
In short: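 CITCO-stimulated (50 nM final) HepG2 cells stably transfected with hCAR and CYP2B6-2.2kb luciferase were exposed to compounds at 15 concentrations for 24 h at 37 C/5% CO2. A luciferase reagent was added and luminescence recorded after 30 min.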

Nuclear receptor subfamily 1 group I member 3 (Homo sapiens), sequence (Q14994 whole entry, looked up): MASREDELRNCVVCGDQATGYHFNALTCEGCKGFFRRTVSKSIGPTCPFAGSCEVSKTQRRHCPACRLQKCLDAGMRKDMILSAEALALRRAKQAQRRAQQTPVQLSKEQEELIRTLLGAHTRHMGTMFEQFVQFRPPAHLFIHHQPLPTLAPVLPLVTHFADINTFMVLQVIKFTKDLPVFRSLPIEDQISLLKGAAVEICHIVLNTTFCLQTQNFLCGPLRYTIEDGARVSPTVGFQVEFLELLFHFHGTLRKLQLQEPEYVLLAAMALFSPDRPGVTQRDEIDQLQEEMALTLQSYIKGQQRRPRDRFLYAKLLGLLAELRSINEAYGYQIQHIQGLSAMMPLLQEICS

SMILES | activity, negative = inhibition | Potency
CCOc1ccc(N)c([N+](=O)[O-])c1 | 48.2% (inactive) | 
CN1CCC(=C2c3ccccc3Sc3ccccc32)CC1 | 12.1% [at 42.5 µM] (inactive) | 
CCc1c(C(=O)NN2CCCCC2)nn(-c2ccc(Cl)cc2Cl)c1-c1ccc(Br)cc1 |  | 21.7 µM (active)
CCCCc1nc2cccnc2n1Cc1ccc(-c2ccccc2-c2nnn[nH]2)cc1 | 22.8% (inactive) | 
OCCN1CCN(CCCN2c3ccccc3C=Cc3ccccc32)CC1 | -6.79% [at 42.5 µM] (inactive) | 
CC(=O)c1ccc2c(c1)N(CCCN(C)C)c1ccccc1S2 | -2.92% [at 42.5 µM] (inactive) | 
COc1ccc(C(=O)Nc2nc3ccccc3c(NCc3ccccc3)c2C#N)cc1 | 350% (inactive) | 
CCCCC/C=C\C/C=C\CCCCCCCC(=O)NC(C)c1ccccc1 (centres undefined) | 53.1% [at 42.5 µM] (inactive) | 
Cc1c(N)cccc1[N+](=O)[O-] | 39.3% (inactive) | 
C[C@H](CCC(=O)O)[C@H]1CC[C@H]2[C@@H]3CC[C@@H]4C[C@H](O)CC[C@]4(C)[C@H]3C[C@H](O)[C@]12C | 12.9% (inactive) | 
CCCCCCCCCCCCCCOS(=O)(=O)O | -6.53% (inactive) | 
CCCCCCCCCCCCCCCCOS(=O)(=O)O | -16.7% [at 42.5 µM] (inactive) | 
CCOC(=O)COC(=O)c1cc(Oc2ccc(C(F)(F)F)cc2Cl)ccc1[N+](=O)[O-] | -1.8% (inactive) | 
CC(C)OC(=O)C(C)N(C(=O)c1ccccc1)c1ccc(F)c(Cl)c1 (centres undefined) | 76% (inactive) | 
CNCCCN1c2ccccc2CCc2ccccc21 | -22.5% [at 42.5 µM] (inactive) | 
CCCCC(CC)CN1C(=O)C2C3C=CC(C3)C2C1=O (centres undefined) | 3.68% (inactive) | 
COC(=O)C1=C(C)NC(COC(N)=O)=C(C(=O)OC(C)C)C1c1cccc(Cl)c1Cl (centres undefined) | -24.1% [at 42.5 µM] (inactive) | 
CCOC(=O)C1=C[C@]2(CC)CCCN3CCc4c(n1c1ccccc41)[C@@H]32 | 52.8% [at 42.5 µM] (inactive) | 
Clc1ccc(Cn2c(CN3CCCC3)nc3ccccc32)cc1 |  | 11.9 µM (active)
Cn1c(=O)cc(Oc2ccc(F)cc2F)c2cnc(NCC(C)(C)O)nc21 | 44.4% (inactive) | 
CCCNCC(O)COc1ccccc1C(=O)CCc1ccccc1 (centres undefined) | -9.12% [at 42.5 µM] (inactive) | 
O=C(Nc1ccccc1)c1ccccc1O | 339% (inactive) | 
CCCCC1=NC2(CCCC2)C(=O)N1Cc1ccc(-c2ccccc2-c2nn[nH]n2)cc1 | 0.26% [at 42.5 µM] (inactive) | 
CN1CCC(N(Cc2cccs2)c2ccccc2)CC1 | -7.53% [at 42.5 µM] (inactive) | 
CCN(CC)CCOC(=O)C(Cc1cccc2ccccc12)CC1CCCO1 (centres undefined) | 9.98% [at 42.5 µM] (inactive) | 
CCOC(=O)NCCOc1ccc(Oc2ccccc2)cc1 | 189% (inactive) | 
CN(C)CCCN1c2ccccc2Sc2ccccc21 | -20% [at 42.5 µM] (inactive) | 
CN(C)c1ccc(C(c2ccccc2)c2ccc(N(C)C)cc2)cc1 | -1.01% (inactive) | 
COc1ccc(C(=O)c2ccc(OC)cc2O)c(O)c1 | 150% (inactive) | 
